Source: PubChem (ICCB-Longwood Screening Facility, Harvard Medical School)
Shown is part of a subset that was picked to be rich in hits.
Anaer choline gr – choline-fed anaerobic bacterial growth inhibition | calls only | Gram-negative bacterium anaerobic choline minimal medium, absorbance growth; hits give low values | actives 0.2% (n = 55,000); call rule not given here
Active calls of the source: *; i = inactive; + = active, no number; ! = a repeat was not active.

SMILES	Anaer choline gr
CN(C)CC/C=C1\c2ccccc2Sc2ccc(Cl)cc21	i
CCc1nc(-c2csc(S(=O)(=O)Nc3ccc(Br)c(C)c3)c2)no1	i
COc1ccc(C2CC(=O)C3=C(C2)Nc2ncnn2C3c2ccc(O)cc2)cc1 (stereo unspecified)	i
FC(F)(F)c1cnc(NC2CC2)c(Cl)c1	i
Cn1c(=O)c(C(=O)Nc2cccnc2)nn(-c2ccc(F)cc2)c1=O	i
CCOc1ccc(NC(=O)N2CCN(c3cnccn3)CC2)cc1	i
O=C(c1ccc(NC2CCCC2)nn1)N1CCc2ccccc21	i
CC/C=C\C/C=C\C/C=C\CCCCCCCC(=O)O	i
Cc1nn(-c2ccc(-c3ccccc3)nn2)c(C)c1S(=O)(=O)N1CCN(C)CC1	i
COc1cc(C2CC(=O)C3=C(C2)Nc2onc(C)c2C3c2ccc(Br)cc2)ccc1O (stereo unspecified)	i
CC(C)OC(=O)CCC/C=C\C[C@@H]1[C@@H](/C=C/C(=O)COc2cccc(C(F)(F)F)c2)[C@H](O)C[C@@H]1O	i
CCCN1CCN(C(=O)c2cc3sc(C)c(CN4CCCCC4)c3[nH]2)CC1	i
O=C1CCCN1CCCNc1nc(C2CC2)nc2c1CCC2	i
CCCCC/C=C\C/C=C\C/C=C\CCCCCCC(=O)O	i
CCCOc1ccc(C2NCCc3c2[nH]c2ccccc32)cc1OC (stereo unspecified)	i
Cc1[nH]c(C)c(S(=O)(=O)N2CCC(C(=O)N3CCc4ccccc43)CC2)c1C(=O)N1CCCC1	+
Cc1ccc(NC(=O)CCCC2=NS(=O)(=O)c3ccccc3N2)cc1F	+
Cn1cc(C2=C(c3cn(CCCSC(=N)N)c4ccccc34)C(=O)NC2=O)c2ccccc21	i
CC/C=C\C/C=C\C/C=C\CCCCCCCCCCCC(=O)O	+
O=C(CCC1=NS(=O)(=O)c2ccccc2N1)NCc1ccc(F)cc1	i
O=C(Cn1c(=O)c(=O)n(Cc2ccncc2)c2ncccc21)NCc1ccccn1	i
CCCCC/C=C\C/C=C\C/C=C\C/C=C\CCCCCC(=O)O	i
O=C(CSc1nc(N2CCc3ccccc3C2)nc2ccccc12)Nc1ccc2c(c1)OCCO2	i
Cc1[nH]c(C)c(S(=O)(=O)N2CCC(C(=O)Nc3ccc(Cl)cc3)CC2)c1C(=O)N1CCCC1	i
NC(N)=NC(=O)Cc1c(Cl)cccc1Cl	i
SMILES	Anaer choline gr
Cc1ccc(NC(=O)CSc2nnc(-c3ccncc3)o2)cc1Cl	i
COc1ccc2c(c1)c(C1=C(c3c[nH]c4ccccc34)C(=O)NC1=O)cn2CCCN(C)C	i
O=C(NCc1noc2ccccc12)Nc1ccc(F)c(Cl)c1	i
CCCCC[C@H](O)/C=C/[C@H]1[C@H](O)CC(=O)[C@H]1CCCCCCC(=O)O	i
CCN(CC)CCCNC(=O)CCCN1C(=O)c2cccnc2Oc2ccc(Cl)cc21	i
Cc1cc(N(C)C)n2nccc2n1	i
CN(C)CCCn1cc(C2=C(c3c[nH]c4ccccc34)C(=O)NC2=O)c2ccccc21	+!
CCC(C(=O)NCc1ccc2c(c1)OCO2)N1CCN(Cc2ccc(F)cc2)C(=O)C1=O (stereo unspecified)	i
Cc1cccc(-c2cc3nc(CN(C)Cc4ccccc4)cc(=O)n3[nH]2)c1	i
CC(C)(C)c1csc(-c2csc(S(=O)(=O)Nc3ccc(Cl)cc3F)c2)n1	+
COc1ccccc1CNC(=O)c1ccc(N2CCCC2)c(NC(=O)Nc2ccccc2Cl)c1	i
Cc1[nH]nc(-c2c(C)sc(C)c2S(=O)(=O)NC2CCCc3ccccc32)c1C (stereo unspecified)	i
Cc1ccc(S(=O)(=O)N2CCC(C(=O)NCC(=O)N3CCCc4ccccc43)CC2)cc1	i
CN1CCCC1CCOC(C)(c1ccccc1)c1ccc(Cl)cc1 (stereo unspecified)	+
COc1ccc(-c2ccc(SCc3nc(-c4cc(OC)c(OC)c(OC)c4)no3)nn2)cc1OC	i
CN(C)c1cccc(-c2nn3c(CSc4ccccc4)nnc3s2)c1	i
CC(C)c1nnc(-c2ccc(S(=O)(=O)NC3CCCC3)o2)o1	+
O=C(CSc1nnc(-c2cccnc2)o1)Nc1ccc2c(c1)OCO2	+
Cc1ccc(-c2cc(=O)n3[nH]c(C)c(-c4ccccc4)c3n2)cc1	i
Cn1ccc2c(OCC(=O)N3CCCCC3)cccc2c1=O	i
NC[C@@H]1O[C@H](C23CC4CC(CC(C4)C2)C3)Cc2c1ccc(O)c2O	+!
CO[C@@]12[C@H](COC(N)=O)C3=C(C(=O)C(C)=C(N)C3=O)N1C[C@@H]1N[C@@H]12	+!
COC(=O)c1c(NC(=O)N2CCCC2c2ccccc2F)sc2c1CCCC2 (stereo unspecified)	i
Cc1onc(-c2ccccc2Cl)c1C(=O)N[C@@H]1C(=O)N2[C@@H]1SC(C)(C)[C@@H]2C(=O)O	+
COc1ccc(C2Nc3ccccc3-n3cc4c(=O)n(C)c(=O)n(C)c4c32)c(OC)c1 (stereo unspecified)	+
SMILES	Anaer choline gr
O=C(Nc1ccc(Br)cc1F)Nc1cc(NC(=O)c2ccccc2)ccc1N1CCCC1	i
CCc1ccc(NC(=O)N(C)CCc2noc(-c3ccc(C)cc3)n2)cc1	i
COc1ccc(Cc2nnc(NC(=O)C3c4ccccc4Oc4ccccc43)s2)cc1	i
Cc1ccc(Sc2cc3c(cc2NS(=O)(=O)c2ccccc2Cl)n(C)c(=O)n3C)cc1	i
Cc1nc2scc(C)n2c(=O)c1NC(=O)Cc1ccc(Cl)cc1	+
O=C(C1=CN(c2cc(F)cc(F)c2)c2cc(Cl)ccc2S1(=O)=O)N1CCCC1	i
CN1CCN(CCNc2nc(C3CC3)nc3c2CCC3)CC1	i
Cn1c(-c2nnc(SCC(=O)Nc3ccc4c(c3)OCO4)o2)cc2ccccc21	i
CCOC(=O)c1cn[nH]c1S(=O)(=O)Nc1ccccc1	i
Cc1ccc(-c2c(C(F)(F)F)nn3c(N4CCCC4)cc(C)nc23)cc1	i
O=C(CSc1nc(=O)n(Cc2ccncc2)c2c1CCC2)Nc1nccs1	i
Cc1cc(Cl)ccc1NS(=O)(=O)c1cc(-c2nc(C)c(C)s2)sc1C	i
CN(C)Cc1ccc(S(=O)(=O)n2ccc(C=CC(=O)NO)c2)cc1	i
CCCN1CCc2nc(NC(=O)c3ccc(S(=O)(=O)N4CCc5ccccc5C4)cc3)sc2C1	i
O=C(NCc1ccnc(N2CCSCC2)c1)Nc1ccc(F)cc1F	i
CCOC(=O)c1noc2ncnc(Nc3cccc(Cl)c3)c12	i
CC(C)CNC(=O)C1=C(c2ccccc2)c2cc(Cl)ccc2S(=O)(=O)N1C	i
COc1ccccc1NC(=O)NCc1ccnc(N2CCCCC2)c1	+
CCCCC[C@H](O)/C=C/[C@H]1[C@H](O)CC(=O)[C@@H]1CCCCCCC(=O)O	i
CCOc1ccc(C(=O)Nc2ccc(S(=O)(=O)Nc3nccs3)cc2)cc1OC	i
CCOc1ccc(NC(=O)C(CC)Sc2nc3ncccc3[nH]2)cc1 (stereo unspecified)	+
CCC(C)NC(=O)CSC1=Nc2cc(C)c(C)cc2N=C(c2cccc(OC)c2)C1 (stereo unspecified)	i
CC(C)C(=O)NCC(c1ccccc1Cl)c1c[nH]c2ccccc12 (stereo unspecified)	i
CCOc1cc(C2NCCc3c2[nH]c2ccc(Cl)cc32)ccc1O (stereo unspecified)	+
OC[C@H]1O[C@H](O[C@H]2[C@H](O)[C@@H](O)[C@H](O)O[C@@H]2CO)[C@H](O)[C@@H](O)[C@@H]1O	i
SMILES	Anaer choline gr
CO[C@H]1/C=C/O[C@@]2(C)Oc3c(C)c(O)c4c(O)c(c(/C=N/N5CCN(C)CC5)c(O)c4c3C2=O)NC(=O)/C(C)=C\C=C\[C@H](C)[C@H](O)[C@@H](C)[C@@H](O)[C@@H](C)[C@H](OC(C)=O)[C@@H]1C	+!
CC(C)(C)c1csc(-c2csc(S(=O)(=O)Nc3ccc(F)c(Cl)c3)c2)n1	i
CCc1cc(Cl)c(OC)c(C(=O)NCC2CCCN2CC)c1O (stereo unspecified)	i
Cc1cc(C)n(CC(=O)NCCc2ccccc2)c(=O)c1S(=O)(=O)c1ccc(Br)cc1	i
COc1cc(OC)cc(C(=O)Nc2nc(CC(=O)NCc3c(F)cccc3F)cs2)c1	i
CCOc1ccccc1NC(=O)N(C)CCc1noc(COc2ccc(Cl)cc2)n1	i
